# Over roughly 33,000 sequences, “E-score (-0.5 to 0.5)” has its median near -0.01; the highest 2% begin near 0.26. Only a selection was taken, and the highest values are over-represented in it overall.
# Biological target: Ste12 (UniProt P13574)
# Assay: PBM E-score (8-mer binding enrichment) (E-score (-0.5 to 0.5)); higher = stronger / more preferred TF binding
# Details: protein concentration: 200 nM; construct: GST-DNA-binding domain
# Procedure: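 Universal 'all 10-mer' protein binding microarrays (Agilent AMADID 015681) probed with GST-tagged S. cerevisiae TFs (full-length or DBD) made by in vitro transcription/translation (PURExpress), about 100-200 nM. Bound TF was detected with fluorescent anti-GST. Each ungapped 8-mer (which stands for itself and its reverse complement) is scored by the PBM enrichment score (E-score), a modified Wilcoxon-Mann-Whitney statistic from -0.5 to +0.5, computed with the Universal PBM Analysis Suite. Scale: above 0.35 generally sequence-specific binding.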
# Chain of UniProt P13574 (P13574 whole entry): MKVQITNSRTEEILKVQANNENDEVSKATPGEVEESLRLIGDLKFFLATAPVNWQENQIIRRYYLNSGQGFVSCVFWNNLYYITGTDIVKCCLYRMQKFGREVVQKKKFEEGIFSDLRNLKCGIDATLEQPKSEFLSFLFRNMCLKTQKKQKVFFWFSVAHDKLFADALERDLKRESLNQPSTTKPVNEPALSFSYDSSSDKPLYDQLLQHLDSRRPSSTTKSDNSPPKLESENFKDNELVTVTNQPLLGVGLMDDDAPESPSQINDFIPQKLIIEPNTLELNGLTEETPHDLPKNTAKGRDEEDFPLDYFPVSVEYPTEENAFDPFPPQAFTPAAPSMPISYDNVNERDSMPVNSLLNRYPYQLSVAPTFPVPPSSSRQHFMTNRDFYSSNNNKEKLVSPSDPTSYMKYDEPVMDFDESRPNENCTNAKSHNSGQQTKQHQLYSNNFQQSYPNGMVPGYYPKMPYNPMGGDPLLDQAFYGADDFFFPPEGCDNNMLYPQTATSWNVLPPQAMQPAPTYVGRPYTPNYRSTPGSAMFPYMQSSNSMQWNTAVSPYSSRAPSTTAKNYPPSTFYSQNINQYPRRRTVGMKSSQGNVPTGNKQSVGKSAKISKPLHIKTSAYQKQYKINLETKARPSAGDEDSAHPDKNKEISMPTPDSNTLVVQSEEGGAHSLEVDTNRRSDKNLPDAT
row,Sequence,PBM E-score
1,CAGAGCAC,0.0445
2,GGCAAGCC,-0.0158
3,TATGAAGA,0.0389
4,ACTAAAAG,0.1
5,ATAGCCTG,-0.0913
6,CTATTAAC,-0.0267
7,TTTCAAAA,0.343
8,AGCTGAAA,0.264
9,TAGTGAAA,0.324
10,CGTAAACA,0.186
11,CACTCCCA,0.0996
12,CTTTTACA,0.269
13,GTATGAAA,0.338
14,GCTAGACA,-0.118
15,GATGAGTA,0.0183
16,AAGTTCGT,-0.226
17,CCCTCCCG,0.0504
18,GTAAAAAA,0.217
19,CAAGGAGG,-0.075
20,GCCACCCA,-0.106
21,AGACAGCT,-0.111
22,GCTAACCC,-0.192
23,GAACACTA,-0.13
24,CGCTCTTC,0.00173
25,ACAAACCT,-0.111
26,GACTTAGA,-0.272

row,Sequence,PBM E-score
1,AGCAGGTG,-0.0318
2,TTCCGAAA,0.264
3,ATTTGCTA,0.0107
4,AGCCGGCG,0.106
5,GGCCCCAA,-0.177
6,AGTTCAAA,0.138
7,GATTAAAA,0.234
8,GGTTCTCA,0.0128
9,CGGCTGAA,-0.0336
10,ACAAATTG,0.177
11,ACTTTCAC,0.139
12,GCCCCTCA,0.0515
13,CAGAAAAC,0.133
14,AACTTATG,0.0251
15,AAATATGT,0.226
16,CTGTAACC,0.183
17,GATTAATA,0.246
18,GAAACGGA,0.343
19,AGAGTAGA,-0.0237
20,AGTGACAG,-0.057
21,CTTGAGTC,-0.136
22,CCTTAAAA,0.162
23,ATTGAAGA,0.00866
24,ACTAGGTC,-0.114
25,GGTTGTAA,0.0372
26,AAGAAAAG,0.302

row,Sequence,PBM E-score
1,ATAAACCG,0.0871
2,ATTTAATA,0.267
3,ACCTGTCA,0.0912
4,TCATACCA,-0.0469
5,TAATTTAA,0.3
6,ATTTAATC,0.209
7,AATACAAG,0.302
8,AGTATCAA,0.217
9,AGCTCAGC,-0.398
10,ATAAAACC,0.294
11,CAAGTTTC,0.254
12,GCGTTCTA,-0.0704
13,CATGAAAC,0.484
14,ATGAGACC,-0.144
15,AAATCTAC,0.151
16,AGCTAGCT,-0.0845
17,ATGTATCC,0.0246
18,AACGTGGT,-0.0847
19,ATCTAAAC,0.127
20,AATGGAGC,-0.0645
21,GAAACGTC,0.303
22,ACAAAATC,0.291
23,ACTTTAAG,0.225
24,AAGTACGT,-0.0519
25,AGGAAACC,-0.0955
26,CTGAAAGA,0.00814

row,Sequence,PBM E-score
1,CGCGCTAC,0.00148
2,CGCGATGC,-0.182
3,TAAACTAA,0.148
4,ATGTTACA,0.297
5,ACCCAAAG,-0.0486
6,AATGGGAT,-0.185
7,CCCGCCCG,0.233
8,TGATACAA,0.339
9,ATGAAACG,0.484
10,TGACATAA,0.268
11,GTCCAAAA,0.123
12,ATTACAAC,-0.0498
13,ACCCAAAC,0.285
14,AACATAAT,0.286
15,CGAGGCCG,-0.158
16,CTGTACTC,-0.247
17,AGAACTCA,0.117
18,CACCCATA,0.105
19,CCCTCCCA,0.33
20,TAACGAAA,0.298
21,AACAAAGC,0.294
22,CCGCAAGC,-0.226
23,AATGTTAG,-0.00616
24,TTATGCAA,0.0901
25,ACATAGCA,-0.115
26,AAAATACA,0.143

row,Sequence,PBM E-score
1,CGCCGGCG,0.275
2,GGTGACAA,0.0614
3,TAGCTGGA,-0.0515
4,GCTTGACA,0.0364
5,ATGTGCTG,0.133
6,CCAAAACG,0.254
7,ACCCTCCT,-0.00559
8,CCGTCGCA,0.176
9,GAATTTAA,0.0395
10,AGGGTGGC,-0.0324
11,ACAACTCG,0.0864
12,CTTCGAAA,0.132
13,ACCCCTGA,0.128
14,CCCACCCA,0.269
15,GGCGCAAA,0.218
16,TCTTTTAA,0.142
17,GTATAAAA,0.241
18,CAAACTAC,0.0311
19,AGTTTCCA,0.212
20,CTGTAACA,0.268
21,ACGTTTCT,0.064
22,ATATGATA,0.271
23,ACGCTGCG,-0.0283
24,CTTAAAAG,-0.0909
25,CAGTGTGC,-0.187
26,AATATGAA,0.269

row,Sequence,PBM E-score
1,GATTATTA,0.196
2,GGCAGCCC,-0.142
3,CTCCAAAA,0.183
4,GGAACTAC,-0.105
5,TATTTGCA,0.0371
6,ATACCAGG,0.0311
7,ATTAAGGG,0.0581
8,AAACTAGT,0.123
9,CCCTGAAC,0.0241
10,CTACCCTC,-0.0776
11,CTTGAGGC,-0.184
12,CAATTTAG,0.118
13,GGTGAAAC,0.463
14,GATGGTAA,0.0297
15,TGTTGAAA,0.311
16,ATTAAATG,0.19
17,CAAATACC,0.185
18,CAAACGAC,0.128
19,CAGACCCG,0.0234
20,CTCATTAA,0.111
21,CGGCGAGA,-0.167
22,ATCGAGCC,-0.0583
23,AGGAAACA,0.19
24,TACCAAAA,0.204
25,AATTAAAC,0.241
26,AAGTTTTC,0.0212

row,Sequence,PBM E-score
1,AACCAAAA,0.324
2,GGGAAAAC,0.116
3,CGTTTCGC,0.296
4,AGAACATC,-0.0976
5,AGCAAACG,-0.0967
6,AGCGGCTC,-0.0004
7,AAATGCAC,-0.00999
8,CATTAATA,0.251
9,AAAAAACC,0.234
10,TGATTAAA,0.158
11,AACGTTGG,0.038
12,GGATAAAC,0.135
13,GTCTCCAA,0.0569
14,GGCGCTTA,0.0142
15,ATGTTTGC,0.0377
16,AAACCGCG,0.287
17,AGCTGCGC,-0.177
18,CTGTTACA,0.378
19,GCATTAAA,0.111
20,CAATATAA,0.316

# From the supplement of paper PMC3334620
